High-throughput results deposited in PubChem BioAssay by National Center for Advancing Translational Sciences (NCATS).
Integrin act MD: integrin-mediated muscular dystrophy alleviation activation; alpha7betagal myoblasts, beta-gal FDG fluorescence, 48 h; 0.064% of 350,000 active; Potency, µM (top dose mostly 38.3 µM), for inactives: at the highest dose activation, most hits filed as activators; AID 624291;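 further: potency means the concentration at half of the fitted maximal effect; 100% = response of the positive control SU9516; nearly all actives have a fitted effect of over 60% in size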
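Alpha7betagal+/- myoblasts (passage 13) were plated 16-24 hr, then exposed to compounds (1:260 dilution of DMSO stock) for 48 hours at 37C. After MPER lysis, β-galactosidase reporter activity was read as FDG fluorescence (ex 480/em 540) after 30 minutes.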
DRD3 agonist: agonists of human D3 dopamine receptor; D3R DiscoveRx beta-arrestin cells, luminescence, 90 min; max activation, %; 0.58% of 410,000 active; AID 652048; in the data active means max activation above about 30%; further: 0% is about no effect
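Agonist mode: compounds and dopamine controls were applied to plated cells for 90 min at 37 degrees C after an overnight attachment at 1500 cells/well. Luminescent read-out followed 30 - 60 minutes at room temperature with DiscoveRx detection reagent.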
PTHR1 agonist: agonists of human PTHR1 parathyroid hormone receptor | AID 743266 | HEK293 GP2 PTHR1 cells, GloSensor cAMP luminescence, 1 h | Potency, µM (series often up to 115 µM), inactives show top-dose activation, hits mostly activators | Q03431 | 0.075% of 410,000 active; further: potency means the concentration at half of the fitted maximal effect; nearly all actives have a fitted effect of over 55% in size
Target sequence (Q03431 whole entry, looked up): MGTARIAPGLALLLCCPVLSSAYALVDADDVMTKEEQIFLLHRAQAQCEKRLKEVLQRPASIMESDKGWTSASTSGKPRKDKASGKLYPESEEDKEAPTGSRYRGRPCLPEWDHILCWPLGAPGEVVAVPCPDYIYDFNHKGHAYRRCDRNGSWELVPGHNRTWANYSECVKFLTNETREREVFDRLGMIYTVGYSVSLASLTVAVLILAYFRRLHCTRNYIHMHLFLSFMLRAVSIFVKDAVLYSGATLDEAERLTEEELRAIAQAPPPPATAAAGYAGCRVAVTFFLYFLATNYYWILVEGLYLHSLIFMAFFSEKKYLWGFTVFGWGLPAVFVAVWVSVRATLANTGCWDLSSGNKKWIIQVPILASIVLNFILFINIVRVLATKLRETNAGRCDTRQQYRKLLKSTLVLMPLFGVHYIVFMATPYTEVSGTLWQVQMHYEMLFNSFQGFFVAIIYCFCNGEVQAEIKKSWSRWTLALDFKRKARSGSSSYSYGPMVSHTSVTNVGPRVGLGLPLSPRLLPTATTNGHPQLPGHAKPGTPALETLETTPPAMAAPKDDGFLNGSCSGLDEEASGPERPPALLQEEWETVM
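HEK-293-derived GP2 cells expressing PTHR1 and a GloSensor cAMP reporter, 3,000/well, plated overnight, given luciferin plus IBMX (each 0.5 mM as added) for 1 h at 37 °C, then compound for 1 h at 37 °C. Luminescence was read after 15 min at room temperature.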
D3 antag: blocks the human D3 dopamine receptor; P35462; D3R cells, DiscoveRx beta-arrestin luminescence, antagonist mode; active compounds read low; max response, negative = inhibition, %; 2.5% of 360,000 active; in the data active means max response below about -50%; inconclusive means no clear call, values can overlap the other calls; further: on the % scale 0 is the no-effect control and ±100 the full control effect
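Cells expressing the human receptor were seeded at 1500 cells/well, incubated overnight at 37 degrees C in 5% CO2, then exposed to library compounds with dopamine controls for 90 minutes at 37 degrees C before luminescent detection.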
MBNL1-CUG inh: MBNL1-poly(CUG) RNA binding inhibition | Q9NR56 | TR-FRET MBNL1-His/biotin-(CUG)12 binding, 665/545 ratio | Potency, µM (doses to about 57.5 µM), for inactives: at the highest dose activity change, negative = inhibition, hits mostly inhibitors | 0.036% of 280,000 active | AID 2675; active means well fitted inhibition curve with a large enough effect in the signal ratio, with a control signal flat, not every such curve was filed as active; inconclusive means small, poorly fitted or top-dose-only effect, or effect the other way, or a change in a side signal; inactive means no such curve, though single readings can be large or run the other way; the % refers to the signal ratio; further: potency means the concentration at half of the fitted maximal effect; on the % scale 0 is the no-effect control and ±100 the full control effect
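Inhibition of protein-RNA binding appears as loss of TR-FRET between terbium anti-His antibody on MBNL1-His and streptavidin-XL665 on biotin-(CUG)12. Activity is normalized to buffer-only and uninhibited-complex controls.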
CBFb RUNX1 block: blocks binding between human CBF-beta and RUNX1; AlphaScreen CBFb-His/RUNX1-biotin binding, biochemical; Potency, µM (top dose mostly 59.8 µM), for inactives: top-dose activity, negative = inhibition, hits mostly inhibitors; 230,000 tested, under 10 active; further: % of control where 0% means no effect
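His-tagged CBF-beta and biotinylated RUNX1 (30 nM each) were premixed 20 min at room temperature, exposed to compound for 15 min, then given nickel-chelate and streptavidin AlphaScreen beads (50 ng each). After 90 min, AlphaScreen signal was read.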
An asterisk follows results filed as active; i = inactive; ? = inconclusive; . = not tested or not shown; [ ] = dose if it differs, or a comment. This is a sample that favours compounds with a hit; in the whole collection about 2.8% have one here. Unless noted, the call rests on the fitted dose curve; in most records, active means well fitted curve in the direction sought with a large enough effect; inconclusive means small, poorly fitted or top-dose-only effect, or another doubt; inactive means no such curve, though single readings can be large; an effect the other way counts as inactive or inconclusive.

SMILES	Integrin act MD	DRD3 agonist	PTHR1 agonist	D3 antag	MBNL1-CUG inh	CBFb RUNX1 block
NC(=O)c1ccc(OCC(O)CN2CC=C(c3ccc(F)cc3)CC2)cc1 (stereo unspecified)	.	.	.	.	.	1%
ClCC(Cl)CCl	.	.	.	.	.	6%[21.7 µM]
COC(=O)C1=C(c2c(C)noc2C)C[C@@H]2CC[C@H]1N2C(=O)N1CCCC1	29%	58*	i	6	.	.
C[C@H](CN1CCOCC1)C(C(=O)N1CCCC1)(c1ccccc1)c1ccccc1	.	-14	.	.	.	.
COc1ccc(C(CNC(=O)Cc2ccc(Cl)c(Cl)c2)N2CCCCC2)cc1 (stereo unspecified)	-5%	-34	i	-67*	-1%	.
COc1ccc2c(c1O)-c1c(OC)c(OC)cc3c1[C@@H](C2)N(C)CC3	.	.	.	.	.	-1%
Nc1ccccc1N=Cc1c(O)n(CCC2=CCCCC2)c(=O)[nH]c1=O	12%	-10	i	-87*	7%	2%
CCC(CO)NC(=O)C1C=C2c3cccc4[nH]cc(c34)CC2N(C)C1 (stereo unspecified)	.	15	i	-57*	?	?
CC(C)(CO)CNC1CCCN(C2Cc3ccccc3C2)C1 (stereo unspecified)	-20%	3	i	8	-1%	.
c1ccc(CN2CCN(Cc3ccc4ccccc4c3)CC2)cc1	-25%	-15	-21%	-69*	-2%	.
CC(=NCCN1CCCCC1)c1c(O)[nH]c(=O)[nH]c1=O	20%	-2	i	-53*	4%	3%
CCN(CC)C(=O)c1ccc(NC(=O)c2cccc(C(F)(F)F)c2)cc1	-7%	-15	i	-24	1%	10%
CCCCC[C@H]1CCCCC[C@H](O)C[C@H](O)[C@@H](O)/C=C/C(=O)O1	.	-12	-20%	-18	.	.
CN1CCN(Cc2ccc(Br)s2)CC1	-20%	-29	i	-77*	-3%	-2%
C[N+]1(C)C2CC[C@H]1CC(OC(=O)C(CO)c1ccccc1)C2 (stereo partly specified)	.	-6	-15%	-67*	.	.
C[N+]1(C)CCC(OC(=O)C(c2ccccc2)c2ccccc2)CC1	.	-87	i	-59*	.	25%
CC(=Nc1c(C)n(C)n(-c2ccccc2)c1=O)c1c(O)n(Cc2ccccc2)c(=O)[nH]c1=O	9%	-13	-5%[57.5 µM]	-51*	-2%	2%
COc1ccc2c(c1OC)C(=O)O[C@H]2[C@H]1c2cc3c(cc2CCN1C)OCO3	.	.	.	.	.	-3%[21.7 µM]
C=C1C(=O)O[C@@H]2C[C@@H](C)[C@@H]3C=CC(=O)[C@@]3(C)[C@@H](OC(=O)CC(=O)O[C@H]3[C@@H]4C(=C)C(=O)O[C@@H]4C[C@@H](C)[C@@H]4C=CC(=O)[C@]43C)[C@H]12	-41%	-32	-53%	-110*	1%	-18%
O=[N+]([O-])c1cccc(CN2CCN(Cc3ccc(Cl)cc3)CC2)c1	-5%	-12	-16%	-79*	10%	-13%
Cc1cccc(NC(=O)Oc2ccc(Cl)c3cccnc23)c1	-46%	-30	i	-120*	.	.
CCN(CC)c1ccc(CN2CC=C(c3ccc(F)cc3)CC2)cc1	-59%	-17	-27%[57.5 µM]	-67*	-11%	-17%
Cc1ccc(N2C(=O)NC(=O)/C(=C\c3cc(C)n(-c4cc(C(=O)O)cc(C(=O)O)c4)c3C)C2=O)cc1	4%	-4	i	-54*	15%	.
C=C(C)C(=O)OCC1CO1 (stereo unspecified)	.	.	.	.	.	1%[21.7 µM]
CN1C[C@H](CO)C[C@@H]2c3cccc4[nH]cc(c34)C[C@H]21	-7%	30*	-20%	-56*	?	.
SMILES	Integrin act MD	DRD3 agonist	PTHR1 agonist	D3 antag	MBNL1-CUG inh	CBFb RUNX1 block
O=C1NCN(c2ccccc2)C12CCNCC2	-11%[7.66 µM]	-33	-8%[57.5 µM]	-86*	-15%	-2%
Cc1ncc(CN2CC=C(c3ccccc3)CC2)c(N)n1	.	.	.	.	.	5%
CN1[C@H]2CC[C@@H]1[C@@H](C(=O)O)[C@@H](OC(=O)c1ccccc1)C2	.	-11	.	.	.	.
Oc1c(Cl)cccc1Cl	.	.	.	.	.	-4%[21.7 µM]
COc1ccc2c3c1OC1C(O)C=CC4[C@@H](C2)N(C)CC[C@]314 (stereo partly specified)	.	0	-13%	-13	.	.
CCCN(C/C=C\I)[C@@H]1CCc2ccc(O)cc2C1	.	.	.	.	.	2%[21.7 µM]
C[C@H]1CNC(=O)c2c(C(=O)Nc3ccc(CNC(=O)OC(C)(C)C)cc3)ncn21	8.9µM*	34*	-55%	112	.	.
COc1ccc(F)cc1C(=O)C1CCCN(Cc2ccc(O)cc2)C1 (stereo unspecified)	-29%	-15	i	-65*	-2%	.
COc1ccccc1N1CCNCC1	.	-11	-24%	-17	-13%	-11%
Cc1cc(Br)c(NC(=O)CN2CC=C(c3ccccc3)CC2)c(Br)c1	10%	1	i	4	-3%	-20%
CN1C[C@H](CO)C=C2c3cccc4[nH]cc(c34)C[C@@H]21	.	.	.	.	.	-13%[21.7 µM]
COC(=O)[C@@H]1[C@H]2CC[C@@H](C[C@H]1OC(=O)c1ccccc1)N2C	.	9	.	.	.	.
Nc1nnc(Sc2ncccc2[N+](=O)[O-])s1	-58%	1	i	-13	?	2%
CC(C)CON=O	.	.	.	.	.	-5%[21.7 µM]
O=P(Nc1ccccc1)(Oc1ccccc1)Oc1ccccc1	1%	5	-10%	92	-5%	3%
C[C@]12CC[C@H](O)C[C@H]1CC[C@@H]1[C@@H]2CC[C@]2(C)[C@@H](c3ccc(=O)oc3)C[C@H]3O[C@]132	.	8	.	.	.	.
Cc1cccc(N2CCN(Cc3ccc4c(c3)OCO4)CC2)c1C	0%	-24	i	-105*	-10%	.
CCCCCCCCn1sccc1=O	.	-75	-46%	-81*	.	-3%[21.7 µM]
C=CCN1CC[C@]23c4c5ccc(O)c4OC2C(O)C=CC3[C@H]1C5 (stereo partly specified)	.	-95	-46%	-110*	.	.
O=C(Cc1ccccc1)OCCN1CCCCC1	10%	1	-1%[57.5 µM]	?	7%	7%
CC(C)(C)n1nnnc1C(CCc1ccccc1)N1CCC2(CC1)C(=O)NCN2c1ccccc1 (stereo unspecified)	.	-15	-14%	-68*	.	.
O=C1C(=O)c2ccccc2-c2ccccc21	.	-72	-55%	-67*	?	-19%
COc1ccccc1N1CCN(Cc2cc(C)c(C)cc2O)CC1	16%	-16	14%	-84*	-4%	-3%
C=C(C)CCl	.	.	.	.	.	26%[21.7 µM]
